Screens: PubChem BioAssay, several laboratories
Anthrax LF inh2: blocks Bacillus anthracis lethal factor protease; inhibition, % at 10 µM; actives 0.12% (n = 360,000); multiplex microsphere protease cleavage assay, LF; P15917; also: plate controls were buffer without enzyme for full effect and enzyme alone for no effect
Target sequence (P15917 whole entry, looked up): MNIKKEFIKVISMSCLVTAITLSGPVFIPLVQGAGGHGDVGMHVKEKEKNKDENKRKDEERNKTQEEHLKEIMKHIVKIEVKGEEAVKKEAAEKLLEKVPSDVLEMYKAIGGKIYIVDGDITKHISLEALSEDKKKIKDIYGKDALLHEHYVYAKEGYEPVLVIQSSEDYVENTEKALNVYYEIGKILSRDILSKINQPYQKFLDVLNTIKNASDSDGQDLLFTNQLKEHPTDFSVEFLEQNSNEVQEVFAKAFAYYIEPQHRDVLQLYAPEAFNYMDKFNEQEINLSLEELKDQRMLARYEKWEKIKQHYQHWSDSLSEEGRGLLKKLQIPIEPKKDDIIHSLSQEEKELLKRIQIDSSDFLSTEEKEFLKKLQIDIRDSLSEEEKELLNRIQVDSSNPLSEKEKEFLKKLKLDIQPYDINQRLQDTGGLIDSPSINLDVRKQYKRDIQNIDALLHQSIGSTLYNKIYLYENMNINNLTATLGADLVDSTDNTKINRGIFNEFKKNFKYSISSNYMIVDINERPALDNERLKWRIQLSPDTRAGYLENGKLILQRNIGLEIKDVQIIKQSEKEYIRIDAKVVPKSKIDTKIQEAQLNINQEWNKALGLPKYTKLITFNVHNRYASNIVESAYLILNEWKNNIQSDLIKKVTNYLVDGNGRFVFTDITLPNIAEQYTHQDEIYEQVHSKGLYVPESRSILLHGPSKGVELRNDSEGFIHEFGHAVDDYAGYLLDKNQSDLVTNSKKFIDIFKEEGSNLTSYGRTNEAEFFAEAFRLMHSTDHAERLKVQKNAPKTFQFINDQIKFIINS
Autofluor counter: flagged as autofluorescent in microsphere protease counterscreen; compound autofluorescence counterscreen, microsphere flow cytometry; hits give high values; fluorescence intensity (test concentration not listed); actives 3.1% (n = 360,000); AID 624483; in the data active = fluorescence intensity above about 16000; inconclusive = no clear call, values can overlap the other calls
BoNT F protease: blocks Botulinum neurotoxin F light chain protease | Multiplex microsphere protease cleavage assay, flow cytometry | AID 588497 | actives 0.22% (n = 360,000) | inhibition, % at 10 µM; in the data active = inhibition above about 35%, passing the limit was not always enough; inconclusive = no clear call, values can overlap the other calls; also: plate controls were buffer without enzyme for full effect and enzyme alone for no effect
BoNT A protease: BoNT A light chain protease inhibition; multiplex microsphere protease substrate cleavage, flow cytometry; inhibition, % at 10 µM; actives 0.17% (n = 360,000); also: plate controls were buffer without enzyme for full effect and enzyme alone for no effect
MazF activator: increases E. coli MazEF RNase cleavage of RNA; actives 0.32% (n = 350,000); activation, % at 20 µM; FAM/BHQ RNA-DNA oligo cleavage fluorescence, 5 h; AID 504720; P0AE70; in the data active = activation above about 50%
Starred values were filed as active, the others as inactive; ? = inconclusive; . = no result given. In the library only some 3.7% were active in any assay of this set; here they are far more common. Rule as the data show it, unless noted: active = inhibition above about 30%; inconclusive = no clear call, values can overlap the other calls; inactive = below that.

SMILES	Anthrax LF inh2	Autofluor counter	BoNT F protease	BoNT A protease	MazF activator
Nc1nc(NCc2ccccc2)nc(Nc2cccc(F)c2)c1[N+](=O)[O-]	-2.3	22824*	-0.3	1.1	10.1
CCOC(=O)CSc1nc(Cc2ccccc2)nc2ccccc12	2.6	4452	1.1	0.0	-9.5
Cc1ccc(NC2C(=O)NC(=O)NC2=O)cc1	-1.3	3391	-2.9	-0.5	-16.0
Cc1cc(C(=O)N(C)Cc2ccc(Br)cc2)no1	-4.5	3426	-7.7	-2.3	2.0
CNc1nc2c(c(=O)n(C)c(=O)n2C)n1Cc1ccccc1	-0.8	21814*	2.9	2.4	-7.1
CC1C(c2ccccc2)C(C#N)(C#N)C2(C#N)C(=O)NC1(N)C2C (centres undefined)	-9.5	37669*	-49.5	-29.4	0.0
O=C(c1ccccc1F)N1CCN(c2ccccc2F)CC1	9.5	6824	19.4	3.2	9.3
COc1ccc(Nc2nc(Nc3ccc(OC)cc3)nc(SC3=NCCS3)n2)cc1	-3.9	4214	-1.3	-1.6	2.6
COc1cccc(Cn2cnc3c(N)c(C)c(C)cc32)c1	-2.3	3394	2.4	-1.1	0.1
CC(=O)c1ccc(N2C(=O)CC(N3CCN(S(=O)(=O)c4ccc(C)c(C)c4)CC3)C2=O)cc1 (centres undefined)	-9.4	3923	-3.8	-0.1	0.3
Cc1ncc(CO)c(CNc2ccc(Oc3ccccc3)cc2)c1O	-13.4	3736	14.4	-1.4	-10.2
O=C(c1cc(-c2cccs2)on1)N1CCN(c2ccc(F)cc2)CC1	-6.3	21562*	-3.9	-3.5	-3.5
CNC(=O)COC(=O)C1CCN(S(=O)(=O)c2ccc3c(c2)OCCO3)CC1	1.4	4058	-0.4	0.0	3.4
CCOC(=O)Cn1c(=NC(=O)c2ccc([N+](=O)[O-])s2)sc2ccccc21	0.9	2362	0.5	0.6	276.1*
FC(F)(F)c1cccc(NC(=S)NCCc2ccccn2)c1	-5.6	21974*	-1.2	0.7	7.3
COc1ccc(S(=O)(=O)N2CCOCC2)cc1NC(=O)CSc1nnc2n1CCCCC2	-4.2	3393	-3.0	0.0	8.5
N#Cc1nc(-c2ccc(Cl)cc2)oc1NCc1cccc2c1OCO2	-0.7	19143*	-1.8	1.2	8.1
CCN(C(=O)c1cccs1)c1nc(-c2ccc(OC)cc2)cs1	-2.9	4143	-0.8	0.0	-8.3
COc1ccccc1N1CCN(C(=O)C2CCC(Cn3c(=S)[nH]c4ccccc4c3=O)CC2)CC1 (centres undefined)	2.1	17156*	-8.1	-2.6	-5.1
CCCCn1nnnc1NCc1ccc(C)cc1	-4.7	4277	-36.6	1.0	5.9
CCOC(=O)C1CCN(Cc2ccccc2C(F)(F)F)CC1	0.1	11972	-8.2	0.3	-3.9
O=C(Nc1cccc(F)c1)c1cccc(S(=O)(=O)N2CCOCC2)c1	-6.1	24090*	-2.9	-2.0	-4.5
CCOC(=O)c1nn(-c2ccc(C)cc2)c(=O)cc1OCC(=O)Nc1cccc(C)c1	-0.2	4308	42.7*	10.0	-6.1
COc1ccc(Cl)cc1NC(=O)CN(C)CC(=O)NC(C)c1ccccc1 (centres undefined)	2.2	4515	-6.1	-0.3	0.9
COc1ccccc1Cc1c(-c2ccccc2)nc2ccc(Cl)cn12	27.9	5484	12.0	20.6	.
SMILES	Anthrax LF inh2	Autofluor counter	BoNT F protease	BoNT A protease	MazF activator
Nn1c(SCC(=O)NC2CCCCC2)nnc1-c1ccccc1	-1.7	4547	14.8	0.6	3.7
CC(=NCCCN1CCOCC1)c1c(O)n(Cc2ccccc2)c(=O)[nH]c1=O	4.0	4272	-3.5	0.5	4.2
CCCCCn1nc(C(=O)OCc2nc(N)nc(Nc3ccccc3)n2)c2ccccc2c1=O	0.7	4148	-1.4	0.4	-24.0
CC(C)=CCCC(C)CN(C)CCc1ccccn1 (centres undefined)	0.6	21319*	10.0	6.1	1.0
CCOC(=O)C(=O)NC1CC=CCC1c1ccc2c(c1)OCO2 (centres undefined)	-1.6	3294	-2.9	-0.1	-0.7
CCN(CC)c1ccc(N)cc1	-64.8	4311	-119.3	-0.5	99.2*
O=c1nc(-c2ccccc2Cl)c2cc(F)ccc2[nH]1	16.1	4135	50.7*	-1.4	7.0
Cc1ccccc1NC(=O)NCCCN1CCCC1	-1.3	22559*	0.6	?	-0.3
CCC(NC(=O)COc1cc2c(c3oc(=O)c(C)c(C)c13)CCC(C)(C)O2)C(=O)O (centres undefined)	2.4	3512	7.7	0.2	-2.3
Cc1ccc(-n2c(Cc3cccs3)nnc2SCC(N)=O)cc1	-0.6	16452*	-0.1	?	0.8
CN(C(=O)CSc1nnnn1-c1ccccc1)C1CCS(=O)(=O)C1 (centres undefined)	-2.3	4038	-4.2	-0.3	-7.6
CCCCNC(=O)COC(=O)c1cc(F)c(F)cc1Cl	-1.2	23808*	-0.8	-0.4	-1.6
O=C(O)Cc1ccc(C(=O)c2ccc(Cl)cc2Cl)s1	-0.9	2305	-3.0	0.4	-11.3
Cc1ccc(Nc2c3c(nc4ncnn24)CCC3)cc1	0.1	23876*	-1.5	-0.9	3.1
CCC(CO)Oc1cc(NCc2ccccc2Cl)c2ncn(C(C)C)c2c1 (centres undefined)	-4.9	3089	-1.2	0.3	-0.5
O=C(O)CC1S/C(=N/N=C/c2ccc(Br)cc2)N(c2ccccc2)C1=O (centres undefined)	3.2	4337	-8.5	0.8	8.6
CN1CCN(CCCNC(=O)c2nnc(Cc3c(F)cccc3Cl)o2)CC1	-8.9	18850*	8.9	9.7	-7.0
CCOc1ccc(CCNC(=O)c2cc(=O)[nH]c3ccc(S(=O)(=O)N(CC)CC)cc23)cc1OCC	-1.8	3844	-1.2	1.8	-17.1
Cc1ccc(NC(=O)N2CCC(C(=O)NCCC3=CCCCC3)CC2)cc1	-3.4	16684*	-3.2	-0.4	4.2
O=C(CCNC(=O)c1ccc(Cl)cc1)NCCCN1CCOCC1	4.6	8598	6.2	2.4	12.7
Cc1sc2ncnc(N3CCC(C(=O)Nc4nc(-c5cccs5)cs4)CC3)c2c1C	?	4476	2.6	-1.7	-17.3
CC(C)=CC(=O)N1CCC(N2CCC(C(=O)NCC3CCCO3)CC2)CC1 (centres undefined)	-2.3	4388	-2.5	1.9	2.6
O=C(Nc1ccccc1OC(F)F)c1ccccc1	0.8	8328	-0.2	0.3	-2.1
O=C(NCCc1ccncc1)Nc1ccc(Cl)c(Cl)c1	-5.7	4445	1.8	-0.8	3.5
COc1cc(/C=C2\SC(=S)N(C(C(=O)O)c3ccccc3)C2=O)cc(OC)c1OC (centres undefined)	0.1	2516	2.4	2.2	-4.7
SMILES	Anthrax LF inh2	Autofluor counter	BoNT F protease	BoNT A protease	MazF activator
C=CCNc1cc(C(F)(F)F)nc(-c2ccccn2)n1	-1.0	19805*	1.2	1.4	-2.1
CC(=O)NCCn1c(SCc2cc(=O)n3cc(Cl)ccc3n2)nc2ccccc2c1=O	-0.2	21005*	3.7	?	5.5
CCOC(=O)c1c(N)sc2c1CCN(CCc1ccccc1)C2	.	.	.	.	16.7
Cc1cccc(NC(=S)N/N=C/c2ccc(Cl)c([N+](=O)[O-])c2)c1	0.1	9246	2.3	1.1	4.3
Cc1ccc(C(=C2C3C=CC2C2C(=O)NC(=O)C32)c2ccc(C)cc2)cc1 (centres undefined)	-1.4	20213*	2.9	1.1	5.8
COc1cnc(-c2ccccn2)nc1Sc1cccc(Cl)c1	-2.6	17458*	-5.3	-2.6	-3.3
O=c1[nH]c(=O)n(Cc2ccccc2Cl)c(O)c1C=Nc1ccc(F)cc1	1.2	1920	5.8	0.3	53.0*
